Where “and” joins values, the source holds several entries; their conditions need not be identical. Equal values may be shown once. Calls of active or inactive are those of the source.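 Rule for the calls, unless noted: active = thallium flux through the channel raised or lowered by more than 3 SD from vehicle-only wells, actives on both sides; inactive = the rest.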
Assays:
[1] = signal quenchers or enhancers, Cy5 substrate/SSB – biochemical, NIH Clinical Collection, E. coli SSB, artefact control for HCV NS3 helicase inhibitor project (AID 743268; call rule not given here); conditions: Cy5-oligo bound E. coli SSB, fluorescence interference
[2] = system: Hepatitis C virus NS3 helicase; experiment: blockers of NS3h binding to DNA – biochemical, fluorescence polarization, NIH Clinical Collection, primary screen (AID 743270; call rule not given here); conditions: NS3 helicase binding to Cy5-dT15 DNA, stronger effect = higher value, concentration not given here
[3] = target: Single-stranded DNA-binding protein (Escherichia coli (strain K12)) (UniProt P0AGE0); experiment: SSB-ssDNA binding inhibitors – biochemical, fluorescence polarization, NIH Clinical Collection, counter-screen for HCV NS3 helicase inhibitor project (AID 743271; in the data active = inhibition above about 28%); conditions: E. coli SSB-DNA binding, stronger effect = higher value, concentration not given here
[4] = compounds distorting NS3 helicase fluorescence signal – biochemical, NIH Clinical Collection, artefact control for HCV NS3 helicase inhibitor project (AID 743272; call rule not given here;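 note: HCV NS3 helicase with a Cy5 labelled single stranded DNA probe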); conditions: fluorescence interference counterscreen, HCV NS3 helicase assay; stronger effect = lower value
[5] = galactose survival enhancers in mitochondrial complex I cybrids – cell-based, galactose medium, ATP luminescence, primary screen (AID 1645843;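 active = z-score of at least 1.8 in each of two replicates, scored against plate mean and spread of sample wells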;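 note: positive z means more ATP and so rescue of galactose-driven cybrid death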); conditions: complex I mutant cybrid cells, 72 h, stronger effect = higher value
F380Y/beta4 = experiment: BK channel mutant inhibitors and activators – cell-based, U2OS BacMam, thallium flux, beta subunits, selectivity assay, profiling panel (AID 1259406); conditions: U2OS BacMam BK variants, at 30 µM;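 note: initial slope of Thallos dye fluorescence rise after thallium is added; log ratio against the mean of 0.3% DMSO vehicle wells on the same plate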
[6] = target: Calcium-activated potassium channel subunit alpha-1 (Homo sapiens) + Leucine-rich repeat-containing protein 26 (Homo sapiens) (UniProt Q12791+Q2I0M4); experiment: as above; conditions: U2OS BacMam BK variants, F380Y/Slo1WT/gamma1, at 30 µM
Calcium-activated potassium channel subunit alpha-1 (Homo sapiens) + Leucine-rich repeat-containing protein 26 (Homo sapiens), sequence (Q2I0M4 whole entry, looked up, one chain of several): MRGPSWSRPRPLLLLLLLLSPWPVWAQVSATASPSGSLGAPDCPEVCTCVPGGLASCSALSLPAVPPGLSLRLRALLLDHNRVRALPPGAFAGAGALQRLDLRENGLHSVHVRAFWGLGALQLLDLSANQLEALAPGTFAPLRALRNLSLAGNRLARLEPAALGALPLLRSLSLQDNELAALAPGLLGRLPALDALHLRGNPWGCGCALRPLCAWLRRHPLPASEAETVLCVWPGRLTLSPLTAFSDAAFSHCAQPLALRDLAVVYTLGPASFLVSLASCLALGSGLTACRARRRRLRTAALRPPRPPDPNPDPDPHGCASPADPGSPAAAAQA

R275C = experiment: as above; conditions: U2OS BacMam BK variants, at 30 µM
R275C/beta1 = experiment: as above; conditions: U2OS BacMam BK variants, at 30 µM
R275C/beta2Delta = experiment: as above; conditions: U2OS BacMam BK variants, at 30 µM
R275C/beta4 = experiment: as above; conditions: U2OS BacMam BK variants, at 30 µM
R275C/Slo1WT/beta2 = experiment: as above; conditions: U2OS BacMam BK variants, at 30 µM
[7] = blockers of polyQ-driven CASP3 activation – cell-based (AID 1583); conditions: polyglutamine-induced caspase-3 activation, cell assay; stronger effect = higher value;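 tested at 10 µM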
[8] = yeast 75Q aggregation reduction – 75Q-TubU reporter (AID 1593); conditions: Yeast 75Q polyglutamine aggregation reporter
[9] = blockers of cytochrome c efflux from mitochondria – biochemical, purified mitochondria (AID 1603); conditions: stronger effect = lower value;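 note: mouse liver mitochondria challenged with calcium chloride; signal normalized to the plate average as 100%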
[10] = polyglutamine aggregate formation blockers (AID 1604); conditions: polyglutamine-induced protein aggregation inhibition assay; stronger effect = higher value; tested at 2.5 µM
[11] = glutamate transport activators, MN-1 cells, MN-1 cell line (AID 1612); conditions: MN-1 motor neuron cells, stronger effect = higher value;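 note: tested at 1 µM final; 0% = mean of DMSO vehicle wells on each plate; positive means more glutamate uptake than control and negative means less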

Compound	fluorescence ratio [1]	inhibition [2]	inhibition [3]	fluorescence ratio [4]	z-score [5]	log fold change Tl+ flux (F380Y/beta4)	log fold change Tl+ flux [6]	log fold change Tl+ flux (R275C)	log fold change Tl+ flux (R275C/beta1)	log fold change Tl+ flux (R275C/beta2Delta)	log fold change Tl+ flux (R275C/beta4)	log fold change Tl+ flux (R275C/Slo1WT/beta2)	inhibition [7]	score [8]	cytochrome c release ratio [9]	inhibition of aggregation [10]	glutamate uptake change [11]
N[C@@H](Cc1cc(I)c(Oc2cc(I)c(O)c(I)c2)c(I)c1)C(=O)O	0.87 (inactive)	0.45% (inactive)	0.29% (inactive)	0.88 (inactive)	-1.38 (inactive) and -0.805 (inactive)	0.107 (active)	0.0246 (inactive)	0.00175 (inactive)	0.0456 (inactive)	0.134 (active)	0.234 (active)	0.0236 (inactive)					
CCCCNc1cc(C(=O)O)cc(S(N)(=O)=O)c1Oc1ccccc1	1.02 (inactive)	-5.91% (inactive)	-2.76% (inactive)	0.97 (inactive)	0.145 (inactive) and 0.39 (inactive) and 0.32 (inactive)	-0.00421 (inactive)	-0.0253 (inactive)	-0.00799 (inactive)	0.0319 (inactive)	-0.0196 (inactive)	0.0225 (inactive)	0.0333 (inactive)	4.16%	1.19	1.53	71.8%	-4.68%
CC1Cc2ccccc2N1NC(=O)c1ccc(Cl)c(S(N)(=O)=O)c1 (configuration not stated)	0.31 (active)	0.45% (inactive)	1.05% (inactive)	0.97 (inactive)	0.635 (inactive) and 0.155 (inactive)	0.0552 (inactive)	-0.0185 (inactive)	0.0209 (inactive)	0.0126 (inactive)	-0.00869 (inactive)	0.00861 (inactive)	-0.000687 (inactive)	11.1%	1.1	0.89	85.9%	-15%
CC1=C(/C=C/C(C)=C/C=C/C(C)=C/C(=O)O)C(C)(C)CCC1	1.02 (inactive)	1.36% (inactive)	2.57% (inactive)	0.87 (inactive)		0.0201 (inactive)	0.0114 (inactive)	0.0107 (inactive)	0.0531 (inactive)	0.0707 (inactive)	-0.0336 (inactive)	-0.0605 (inactive)	16%	0.91	3.67	19.4%	-29.4%
O=c1[nH]cnc2[nH]ncc12	1.02 (inactive)	-5% (inactive)	-3.53% (inactive)	0.99 (inactive)	0.315 (inactive) and -0.255 (inactive)	0.00785 (inactive)	0.0214 (inactive)	0.00104 (inactive)	0.0222 (inactive)	0.0262 (inactive)	0.0379 (inactive)	0.0394 (inactive)	14.4%	1.09	0.77	60.9%	-7.44%
CCc1cc(C(N)=S)ccn1	1.03 (inactive)	-4.09% (inactive)	-4.29% (inactive)	1.01 (inactive)	0.725 (inactive)	0.0197 (inactive)	0.00124 (inactive)	0.0202 (inactive)	-0.00453 (inactive)	-0.00222 (inactive)	0.0412 (inactive)	0.00968 (inactive)	13.5%	1.02	1.06	78.8%	15.8%
Oc1c(Cl)cc(Cl)c2cccnc12	1.02 (inactive)	2.27% (inactive)	-0.48% (inactive)	0.95 (inactive)	-1.51 (inactive)	0.326 (active)	0.231 (active)	0.0996 (active)	0.249 (active)	0.0748 (inactive)	0.422 (active)	0.19 (active)	31.4%	-0.52	0.8	-25.9%	-23%
CCCc1nc2c(C)cc(-c3nc4ccccc4n3C)cc2n1Cc1ccc(-c2ccccc2C(=O)O)cc1	1.02 (inactive)	17% (active)	16.8% (inactive)	1.04 (inactive)	1.57 (inactive) and -0.14 (inactive)	-0.000976 (inactive)	0.054 (inactive)	-0.0814 (inactive)	-0.0256 (inactive)	-0.00129 (inactive)	0.033 (inactive)	0.0168 (inactive)					
CC12CC3CC(C)(C1)CC(N)(C3)C2	1.02 (inactive)	-1.36% (inactive)	-0.48% (inactive)	1.02 (inactive)	-0.41 (inactive) and 0.5 (inactive) and -0.635 (inactive)	0.00566 (inactive)	-0.0203 (inactive)	0.00266 (inactive)	-0.0595 (inactive)	0.0488 (inactive)	0.0101 (inactive)	-0.103 (inactive)	12.5%	1.59	1.07	35%	2.56%

Source: PubChem BioAssay
